“And” between values parts separate entries of the source, which are not always exact repeats. Identical values can stand only once. Out of some 34,000 compounds screened, about 290 (0.85%) showed an effect of 50% or more. The sample holds strong results, similar compounds and a random draw of the others, so the mix is not that of the screen.
Test system: Plasmodium falciparum
Assay: Plasmodium falciparum sporozoite viability assay
Assay type: functional, organism-based
Set-up: scale not given: in the data most compounds retested in dose-response had high values

| Structure (SMILES) | Percent Effect | Percent Effect (10 mM as filed; unlikely as a test dose) |
| --- | --- | --- |
| Cn1cc(C(=O)N2CCN(Cc3ccccn3)CC2)ccc1=O | -3.259% | – |
| CCSCCNC(=O)c1cnc(-c2ccccc2)nc1O | 2.095% | – |
| CC(C)COCCCNC(=O)NCC(O)c1cccc(F)c1 (stereo not drawn) | 2.496% | – |
| CN(C)c1ccc(C(=O)N2CCCN(Cc3cnn(C)c3)CC2)nn1 | -1.596% | – |
| CC(=O)c1cnc(N(C)Cc2cnc3ccccc3n2)nc1C | – | -14.78% and -20.36% |
| O=C1CN(c2ccc(CNC(=O)NCCO)cc2)CCN1 | 1.887% | – |
| Cl.c1cc(OCc2ccc3c(c2)OCO3)ccc1CNC1CC1 | – | 33.09% and 60.95% and 82.86% |
| CC(=O)N1CCc2ncc(CNC(=O)C3CCC3)n2CC1 | -7.632% | – |
| CN1CCN(c2ccc(NS(=O)(=O)c3ccc(Br)s3)cc2C(=O)O)CC1 | 4.745% | – |
| c1ccc(OCCN2CCC(c3nnc(-c4cccnc4)o3)CC2)cc1 | -3.337% | – |
| CC(C(=O)Nc1ccnn1C(C)C)N1CCN(Cc2ccccc2)CC1 (stereo not drawn) | -6.509% | – |
| Cc1cccc(CNC2CCCc3c2cnn3C)c1.Cl (stereo not drawn) | -1.28% | – |
| Cc1cnn(CC2CCCN2Cc2nc(N)c3ccccc3n2)c1 (stereo not drawn) | – | 22.63% and 18.94% and 34.15% |
| Cc1cc(C)n(CC2CN(Cc3ccccn3)CCO2)n1 (stereo not drawn) | 1.241% | – |
| Cc1cnn(CCNCc2c(C(C)C)nn(C)c2Cl)c1 | -5.882% | – |
| CCOC(=O)CN1CCC2(CC1)CC(=O)c1ccc(OC)cc1O2 | -0.03409% | – |
| Cc1nc(C)n(CC2CCCN2Cc2nc(-c3ccco3)no2)n1 (stereo not drawn) | – | -0.3641% and 0.04429% and -1.23% |
| Cc1cc(CC2COCCN(CCc3ccccc3)C2)ncn1 (stereo not drawn) | 5.745% | – |
| COc1ccc(CN(Cc2ccccn2)Cc2cncn2C)cc1.O=C(O)CC(O)(CC(=O)O)C(=O)O | 3.185% | – |
| CCC(=O)N1CCCC(c2nc(N(C)C)ncc2-c2ccc(F)cc2)C1 (stereo not drawn) | 2.091% | – |
| CN1CCN(c2cc(CNC(=O)c3ccsc3)ccn2)CC1 | 4.114% | – |
| CN(C)c1ccc(CC2COCCN(Cc3nccn3C)C2)nn1 (stereo not drawn) | -1.339% | – |
| CN1CCC(c2cnc(NCc3nccn3C)cn2)CC1 | – | 45.14% and 64.85% and 67.7% |
| COc1cccc(-c2noc(C3CCN(Cc4cn(C)nc4C)C3)n2)c1 (stereo not drawn) | – | 82.7% and 74.22% and 69.73% |

| Structure (SMILES) | Percent Effect | Percent Effect (10 mM as filed; unlikely as a test dose) |
| --- | --- | --- |
| O=C(c1ccncc1)N1CCc2[nH]nc(Nc3ccccc3)c2C1 | -2.217% | – |
| COc1cccc(C(=O)Nc2ccc(OC3CCN(C)CC3)cc2)c1 | – | 24.26% and 49.56% and 59.7% |
| CCC(=O)NC1CCCN(C(=O)Nc2cccc(COC(C)C)c2)C1 (stereo not drawn) | 3.429% | – |
| Cn1ncc2c1CCCC2NCc1ccc(Cl)s1 (stereo not drawn) | – | -1.156% and -7.705% and -11.46% |
| O=C1[C@H]2CN(C(=O)[C@H]3CCCO3)C[C@H]2CN1CC1CC1 | 2.539% | – |
| O=C(CCc1ccco1)Nc1cc(C(F)(F)F)c[nH]c1=O | -11.4% | – |
| OC1CCN([C@@H]2CCN(c3nc(-c4ccccc4)no3)C[C@H]2O)CC1 | – | 63.55% and 40.94% |
| CCN1CCCC1CNCc1cc2ccccc2[nH]c1=O (stereo not drawn) | 24.74% | – |
| CN1CCN(C(=O)[C@H]2C[C@H]3[C@H](CCN3Cc3nccs3)O2)CC1 | 0.9025% | – |
| Cc1cccc(Nc2nccnc2C2CCCN2CC(N)=O)n1 (stereo not drawn) | 7.262% | – |
| CCC(CC)c1nnc(NC(=O)N2CCCC(NC(C)=O)C2)s1 (stereo not drawn) | – | 78.77% and 70.93% |
| CC(C)C(=O)N1CCN(Cc2csc(-c3ncccn3)n2)CC1 | – | 77.28% and 53.85% and 54.68% |
| CN(C)CCO[C@H]1CN(Cc2ccco2)[C@@H]2COC[C@H]12.O=C(O)C(F)(F)F.O=C(O)C(F)(F)F | 12.07% | – |
| COCc1cnc2n1CCN(C(=O)c1ocnc1C)C2C (stereo not drawn) | 4.866% | – |
| O=C(O)C(F)(F)F.O=C(c1ccccc1)N1CCCC2(CCN2Cc2cccc(F)c2)C1 (stereo not drawn) | 4.203% | – |
| COCCN1CCCC1c1ccnc(-c2ccccc2)n1 (stereo not drawn) | 6.777% | – |
| Cc1nc(CN2CC(CCCc3ccccn3)(C(=O)N(C)C)C2)co1 | -0.6757% | – |
| O=C(NC1CCCCC1)NC1CCCc2c1cnn2CCO (stereo not drawn) | – | -11.63% and -7.35% and -4.902% |
| N#Cc1c(SCCN2CCCCC2)sc2c(O)cc(O)nc12 | 19.81% | – |
| CNC(=O)CNC(=O)c1ccc(-c2scnc2C)nc1 | 1.458% | – |
| Cc1cc(CN2CCC3(CC2)C(=O)NCCN3CC2CC2)oc1C | -0.5945% | – |
| Cc1nc(-c2ccncc2)ncc1C(C)NC(=O)CN1CCCC1=O (stereo not drawn) | -5.692% | – |
| Cc1csc(CNCC(C)c2nc3ccccc3o2)n1 (stereo not drawn) | 10.3% | – |
| Cc1nc(NCc2cccc(F)c2)cc(C2CCNCC2)n1.Cl | 0.8951% | – |

Reference: ChEMBL document CHEMBL3988442, “University of Dundee, Small-Polar-MMV Screening Library” (2021)
